High-throughput results deposited in PubChem by National Center for Advancing Translational Sciences (NCATS).
KB-V1 cytotox: KB-V1 MDR subline cytotoxicity | KB-V1 MDR cells viability, CellTiter-Glo, 72 h | Potency, µM (titrated, usually from 46.1 µM), usual class: cytotoxic | hit rate 3.4% among 400,000 | AID 1347076; also: % is scaled to controls: 0 for no effect and ±100 for the full control effect; nearly all actives have a fitted effect of over 60% in size
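Drug-selected KB-V1 cells, grown in DMEM lacking phenol red with 10% FBS, receive compound titrations; after three days at 37 degrees C, surviving cell ATP is quantified by CellTiter-Glo luminescence and responses normalized and curve-fitted.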
KB-3-1 cytotox: KB-3-1 parental cell cytotoxicity; hit rate 1.4% among 400,000; AID 1347075; KB-3-1 viability, CellTiter-Glo ATP luminescence, 72 h; Potency, µM (doses to about 46.1 µM), usual class: cytotoxic; also: % is scaled to controls: 0 for no effect and ±100 for the full control effect; nearly all actives have a fitted effect of over 60% in size
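72 h, 37 °C compound treatment of KB-3-1 parental cells; CellTiter-Glo added, 10 min, luminescence read. Data corrected against DMSO-only plates and normalized before curve fitting.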
HT1080-NT tox: kills 2HG-producing HT-1080-NT fibrosarcoma cells; Potency, µM (titrated, usually from 46.1 µM), inactives show top-dose activity, negative = less viability, most hits filed as cytotoxic; AID 686970; HT-1080-NT fibrosarcoma viability, CellTiter-Glo ATP luminescence, 48 h; hit rate 1.6% among 360,000;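 also: NT is the 2HG producing partner of a matched IDH1 knockdown line; 0% = DMSO-treated cells and -100% = media-only wells without cells; nearly all actives have a fitted effect of over 55% in size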
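HT-1080-NT; 750 cells/well; 5% FBS RPMI; 48 h compound, 37 degrees C; CellTiter-Glo luminescence; curve fitting and curve-class assignment.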
S2 tox: reduces viability in counter-screen for ATXN expression inhibitors; S2 cells (HEK-293 line with an ATXN2-luciferase reporter) viability, CellTiter-Fluor protease fluorescence, 24 h; Potency, µM (titrated, usually from 56.7 µM), actives largely listed as cytotoxic; hit rate 0.49% among 400,000; AID 651635; also: nearly all actives have a fitted effect of over 40% in size
HT1080 IDH1KD tx: toxicity to HT-1080 IDH1 knockdown cells (counter line); hit rate 2% among 360,000; HT-1080 IDH1 knockdown viability, ATP luminescence, 48 h; Potency, µM (top dose mostly 46.1 µM), without a hit: at the highest dose activity, negative = toxicity, actives largely listed as cytotoxic; AID 686971;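 also: 0% = DMSO wells and -100% = cell-free medium wells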
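After a 2 h attachment period, IDH1KD HT-1080 cells took pin-transferred compound for 48 h at 37 °C; ATP-based luminescence after 10 min room-temperature reagent incubation reported viability.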
ATXN2 expr inh: reduces ATXN2 reporter expression in HEK-293 cells | HEK-293 ATXN2-luciferase reporter, luminescence, 24 h | Potency, µM (titrated, usually from 57 µM), for the others: at the top dose activity change, negative = inhibition, hits mostly inhibitors | AID 1745845 | hit rate 0.72% among 360,000; also: % is scaled to controls: 0 for no effect and ±100 for the full control effect; nearly all actives have a fitted effect of over 55% in size
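ATXN2-luciferase reporter cells (luciferase flanked by upstream and downstream ATXN2 gene portions) were treated 24 h at 37 °C with compounds at up to 57 uM. SteadyGlo luminescence gave expression; GF-AFC fluorescence gave viability.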
* = called active by the depositor; i = inactive; u = inconclusive; x = not tested or not shown; [ ] = remark or other dose. In the library only some 6.2% were active in any assay of this set; here they are far more common. Calls follow the shape of the dose curve; as a rule, active = well fitted curve in the direction sought with a large enough effect; inconclusive = small, poorly fitted or top-dose-only effect, or another doubt; inactive = no such curve, though single readings can be large; an effect the other way counts as inactive or inconclusive. Potency is read from the fitted curve at half-maximal effect.

SMILES	KB-V1 cytotox	KB-3-1 cytotox	HT1080-NT tox	S2 tox	HT1080 IDH1KD tx	ATXN2 expr inh
COc1ccccc1-c1ccnc(-n2ncc(C(=O)NCCc3ccccn3)c2C)n1	x	x	x	i	x	x
COC(=O)N1C(=O)[C@](c2ccc(Cl)cc2)(C(C)C)N1C(=O)OC	i	i	-24.3%	31.6µM*	-12.5%	u
CCCCCCc1cc2cc(C(=O)Nc3cccc(OC)c3)c(=O)oc2cc1O	6.51µM*	7.31µM*	9.2%	i	4.9%	-13.9%
CCOC(=O)C1=C(C)N(c2ccccc2)C(=O)/C1=C\c1cccs1	18.4µM*	i	-0.5%	i	5.2%	1.9%
CC1CCN(CC[S-])CC1.O.O.[Cl][Pt]	u	13µM*	x	x	x	x
O=Nc1ccc(O)c2ncccc12	23.1µM*	20.6µM*	11.6µM*	15.8µM*	u	x
Cc1ccc(-c2nnn(CC(=O)Nc3ccc(S(=O)(=O)N4CCC(C)CC4)cc3)n2)cc1	u	i	23.1µM*	i	11.6µM*	-31.8%
COCCNCCCn1c(C(=O)CF)c(-c2ccc(C)cc2)c2c(N)ncnc21	x	x	x	x	x	17.5%
CCc1sc(NC(C)=O)nc1-c1ccccc1	i	i	17.9%	i	7.1%	x
CCOc1ccc2c(c1)c(=O)c(C(=O)c1ccccc1)cn2Cc1ccccc1	i	i	x	i	x	-22.1%
Cc1cccc(S(=O)(=O)Nc2ccc(-c3cn4ccccc4n3)cc2)c1	23.1µM*	i	5.4%	i	3.1%	6.0%
Clc1ccc2c(c1)C(C1=NCCN1)c1ccccc1CS2 (configuration not stated)	10.3µM*	0.92µM*	1.16µM*	u	1.46µM*	u
CC(=O)Nc1ccc(NC(=O)C2CCCN(c3ncccn3)C2)cc1 (configuration not stated)	i	i	9.0%	i	1.7%	8.4%
COC(=O)c1ccc(OCC2c3cc(OC)c(OC)cc3CCN2C(=O)C(C)C)cc1 (configuration not stated)	i	i	x	i	x	-16.6%
O=C(NCCC1=CCCCC1)c1ccc2c(c1)ncn2-c1ccc(F)c(F)c1	i	i	x	u	x	-12.3%
CCc1ccc(Oc2nc3c(C)cccn3c(=O)c2/C=C(\C#N)c2nc3ccccc3[nH]2)cc1	i	i	x	i	x	2.7%
Cc1noc(C)c1COc1ccc(C(=O)N2CCC(C)CC2)cc1	23.1µM*	i	1.2%	i	0.3%	-14.7%
S=C(c1cn(CCOc2cccc3ccccc23)c2ccccc12)N1CCCC1	u	18.4µM*	-1.2%	i	-15.6%	-23.9%
CCCc1cc(C(=O)N2CCN(S(=O)(=O)c3ccc(OC)c(OC)c3)CC2)cs1	5.17µM*	i	-15.8%	i	-27.9%	-1.7%
O=C(Cc1ccc[nH]c1=O)c1ccc(F)cc1	i	i	x	x	x	x
O=C(/C(=N\Nc1ccc([N+](=O)[O-])cc1)Sc1nnnn1-c1ccccc1)c1ccccc1	16.4µM*	i	u	i	23.1µM*	-31.9%
CCC1C(=O)N(c2nc(C)cc(C)n2)N=C1C (configuration not stated)	u	i	4.6%	i	8.1%	4.5%
COc1ccc(-n2ccc(-c3sc(NCc4cc(OC)c5c(c4)OCO5)nc3C)n2)cc1	x	x	x	i	x	x
CCc1ccc(-n2nc3ccc(NC(=O)c4cc(Cl)c(OC)c(Cl)c4)cc3n2)cc1	i	i	x	i	x	12.3%
Cc1ccc(S(=O)(=O)N2CCN(c3nc(-c4cccs4)nc4ncccc34)CC2)cc1	i	u	x	x	x	x
SMILES	KB-V1 cytotox	KB-3-1 cytotox	HT1080-NT tox	S2 tox	HT1080 IDH1KD tx	ATXN2 expr inh
CC(C)(C)C1CCC(CC2=C(O)c3ccccc3C(=O)C2=O)CC1 (configuration not stated)	x	x	x	i	x	u
COC(=O)Cc1c(C)nc2nc(NCc3ccc(Br)cc3)[nH]n2c1=O	u	i	x	i	x	-18.7%
C[C@]1(CO)CN(c2cc(C(=O)Nc3ccc4c(c3)-c3c(c(C(N)=O)nn3-c3ccc(F)cc3)CC4)c(Cl)cn2)C[C@@]1(C)CO	x	x	x	x	x	8.63µM*
Cc1ccc(Cn2c(-c3ccccc3)nc3ccccc32)cc1	i	i	x	u	x	5.8%
C[C@]12C=CC(=O)N[C@@H]1CC[C@H]1[C@H]3CC[C@@H](C(=O)Nc4cc(C(F)(F)F)ccc4C(F)(F)F)[C@@]3(C)CC[C@@H]12	x	x	x	x	x	-26.7%
O=[N+]([O-])c1cc(C(F)(F)F)ccc1NCCCCNS(=O)(=O)c1ccc(Cl)cc1	20.6µM*	u	u	u	u	u
COC(=O)[C@@]1(Cc2ccc(OC)cc2)[C@H]2c3cc(C(=O)N4CCCC4)n(Cc4ccc(S(C)(=O)=O)cc4)c3C[C@H]2CN1C(=O)c1ccccc1	u	i	-20.1%	i	-21.3%	-5.4%
C/C(=N\N=C(N)N)c1ccc(Cl)c(Cl)c1	u	i	23.1µM*	i	18.4µM*	-30.7%
CCCNC(=O)C1(C)CCCN(C(=O)Cc2ccc(OC)c(OC)c2)C1 (configuration not stated)	i	i	25.3%	i	17.1%	6.3%
Cc1cccc(NNC(=O)C(=O)NNc2cccc(C)c2)c1	i	u	u	i	5.17µM*	x
O=C1NC[C@H](CCCCN2CCN(CCc3ccccc3)C(=O)C2=O)N(Cc2ccccc2)C1=O	i	i	4.8%	i	12.9%	12.4%
Nc1cc(=O)[nH]c(SCCSc2ccccc2F)n1	u	u	-9.5%	i	-2.3%	-4.6%
Cc1ccc(Cn2c(C)c(C(=O)NCC(C)C)sc2=O)cc1	13µM*	i	3.2%	i	-0.9%	9.6%
N#C/C(=N\Nc1ccc(Cl)cc1)C(=O)c1ccccc1	i	u	2.59µM*	u	u	u
O=C(c1cc2sccc2n1Cc1ccccc1)N1CCc2ccccc21	10.3µM*	i	-21.9%	i	u	5.0%
O=C(N1CCOCC1)N1CCN(c2nc(-c3ccccc3)cs2)CC1	20.6µM*	i	3.6%	u	4.9%	24.5%
Cc1cnc(-n2ncc(C(=O)NCc3ccncc3)c2-c2cccs2)nc1-c1ccc(F)cc1	x	x	x	i	x	x
COCP(=O)(c1ccccc1)c1ccccc1	i	i	-3.9%	i	-8.3%[9.24 µM]	1.0%
Cc1cc(-c2nc3ncccc3o2)ccc1NC(=O)c1ccc([N+](=O)[O-])o1	i	i	5.0%	i	9.4%	0.0%
CSc1nc(C(=O)NCc2nc(-c3cccc(NC(=O)c4ccc(C)s4)c3)oc2C)cs1	x	x	x	i	x	x
Cc1cccc(/C=N/NC(=O)Cc2cccs2)c1	i	i	1.0%	i	-0.5%	24.8%
